Out of some 28,000 sequences screened, about 1,300 (4.6%) were called active. Cut-off read from the data, not from the text of the source: active = GI50 up to about 1.1 µM and inactive = higher. The entries come from a sample that favours actives as a whole. Potency and affinity values are given separately.
These substances were tested on MDA-N.

| Substance | GI50 |
| --- | --- |
| [Bis(aminomethyl)pentamethylenesilane]tetrachloropaltinum(IV), CHEMBL2146204 | 0.935 µM |
| [Bis(aminomethyl)pentamethylenesilane]dichloropaltinum(II), CHEMBL2146202 | 2.42 µM |
| [Bis(aminomethyl)dimethylsilane]tetrachloroplatinum(IV), CHEMBL2146190 | 15.9 µM |
| [Bis(aminomethyl)tetramethylenesilane]tetrachloropaltinum(IV), CHEMBL2146189 | 2.72 µM |
| CISPLATIN, CHEMBL11359 | 6.18 µM |
| [Bis(aminomethyl)tetramethylenesilane]dichloropaltinum(II), CHEMBL2146205 | 6.89 µM |

From ChEMBL document CHEMBL1201862, “PubChem BioAssay data set” (2004)
